Data as given in publication PMC5540273 (PLoS ONE, 2017).

Legend:
Conditions in all cases: concentration: 1 μM, replicates: in singlicate; n = 1
MAP4K3 = tested on: MAP4K3
MAP4K4 = tested on: MAP4K4
MAP4K5 = tested on: MAP4K5
MAPKAPK2 = tested on: MAPKAPK2
MAPKAPK5 = tested on: MAPKAPK5
MARK1 = tested on: MARK1
MARK2 = tested on: MARK2
MARK3 = tested on: MARK3
MARK4 = tested on: MARK4
MAST1 = tested on: MAST1
MEK1 = tested on: T1, MEK1
T1 construct: gene MAP2K1

MEK2 = tested on: T2, MEK2
T2 construct: gene MAP2K2

MEK3 = tested on: T3, MEK3
T3 construct: gene MAP2K3

MEK4 = tested on: T4, MEK4
T4 construct: gene MAP2K4

MEK5 = tested on: T5, MEK5
T5 construct: gene MAP2K5

MEK6 = tested on: T6, MEK6
T6 construct: gene MAP2K6

MELK = tested on: MELK
MERTK = tested on: MERTK
MET = tested on: MET
MINK = tested on: T7, MINK
T7 construct: gene MINK1
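Also: KINOMEscan kinase panel screen.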

SMILES: Cc1cccc(Cn2ccn3c(=O)cc(N4CCOCC4)nc23)c1 [GSK2297542]
- %Inh (MAP4K3): 0%
- %Inh (MAP4K4): 4%
- %Inh (MAP4K5): 0%
- %Inh (MAPKAPK2): 14%
- %Inh (MAPKAPK5): 0%
- %Inh (MARK1): 7%
- %Inh (MARK2): 11%
- %Inh (MARK3): 0%
- %Inh (MARK4): 10%
- %Inh (MAST1): 0%
- %Inh (MEK1): 0%
- %Inh (MEK2): 0%
- %Inh (MEK3): 0%
- %Inh (MEK4): 23%
- %Inh (MEK5): 14%
- %Inh (MEK6): 5%
- %Inh (MELK): 8%
- %Inh (MERTK): 24%
- %Inh (MET): 23%
- %Inh (MINK): 7%

SMILES: COc1ccc(Nc2nccc(N3CCC(NC(=O)Nc4cccc(C(C)=O)c4)C3)n2)cc1 (centres unmarked) [GSK1379731]
- %Inh (MAP4K3): 0%
- %Inh (MAP4K4): 8%
- %Inh (MAP4K5): 0%
- %Inh (MAPKAPK2): 0%
- %Inh (MAPKAPK5): 0%
- %Inh (MARK1): 0%
- %Inh (MARK2): 0%
- %Inh (MARK3): 0%
- %Inh (MARK4): 10%
- %Inh (MAST1): 0%
- %Inh (MEK1): 0%
- %Inh (MEK2): 0%
- %Inh (MEK3): 0%
- %Inh (MEK4): 40%
- %Inh (MEK5): 36%
- %Inh (MEK6): 0%
- %Inh (MELK): 0%
- %Inh (MERTK): 35%
- %Inh (MET): 0%
- %Inh (MINK): 0%

SMILES: COC(=O)Nc1nc2cc(Oc3ccc(NC(=O)Nc4cc(F)ccc4F)cc3)ccc2[nH]1.Cl [GW701424]
- %Inh (MAP4K3): 0%
- %Inh (MAP4K4): 0%
- %Inh (MAP4K5): 0%
- %Inh (MAPKAPK2): 13%
- %Inh (MAPKAPK5): 0%
- %Inh (MARK1): 0%
- %Inh (MARK2): 0%
- %Inh (MARK3): 3%
- %Inh (MARK4): 0%
- %Inh (MAST1): 5%
- %Inh (MEK1): 0%
- %Inh (MEK2): 0%
- %Inh (MEK3): 0%
- %Inh (MEK4): 15%
- %Inh (MEK5): 12%
- %Inh (MEK6): 0%
- %Inh (MELK): 10%
- %Inh (MERTK): 90.8%
- %Inh (MET): 40%
- %Inh (MINK): 5%

SMILES: Cc1cn2c(=O)cc(N3CCOCC3)nc2n1Cc1cccc(Cl)c1Cl [GSK2334006]
- %Inh (MAP4K3): 5%
- %Inh (MAP4K4): 16%
- %Inh (MAP4K5): 19%
- %Inh (MAPKAPK2): 28%
- %Inh (MAPKAPK5): 0%
- %Inh (MARK1): 0%
- %Inh (MARK2): 0%
- %Inh (MARK3): 2%
- %Inh (MARK4): 0%
- %Inh (MAST1): 0%
- %Inh (MEK1): 11%
- %Inh (MEK2): 0%
- %Inh (MEK3): 0%
- %Inh (MEK4): 17%
- %Inh (MEK5): 54%
- %Inh (MEK6): 0%
- %Inh (MELK): 17%
- %Inh (MERTK): 5%
- %Inh (MET): 0%
- %Inh (MINK): 0%

SMILES: [2H]C([2H])(c1cccc(C(F)(F)F)c1C)n1ccn2c(=O)nc(N3CCOCC3)cc12 [GSK2336394]
- %Inh (MAP4K3): 0%
- %Inh (MAP4K4): 6%
- %Inh (MAP4K5): 0%
- %Inh (MAPKAPK2): 22%
- %Inh (MAPKAPK5): 0%
- %Inh (MARK1): 0%
- %Inh (MARK2): 0%
- %Inh (MARK3): 0%
- %Inh (MARK4): 2%
- %Inh (MAST1): 0%
- %Inh (MEK1): 0%
- %Inh (MEK2): 0%
- %Inh (MEK3): 0%
- %Inh (MEK4): 35%
- %Inh (MEK5): 1%
- %Inh (MEK6): 0%
- %Inh (MELK): 0%
- %Inh (MERTK): 0%
- %Inh (MET): 0%
- %Inh (MINK): 0%

SMILES: Cn1ccc2ncnc(Oc3ccc(NC(=O)Nc4ccncc4)c(Cl)c3)c21
- %Inh (MAP4K3): 0%
- %Inh (MAP4K4): 0%
- %Inh (MAP4K5): 0%
- %Inh (MAPKAPK2): 0%
- %Inh (MAPKAPK5): 0%
- %Inh (MARK1): 0%
- %Inh (MARK2): 11%
- %Inh (MARK3): 2%
- %Inh (MARK4): 0%
- %Inh (MAST1): 2%
- %Inh (MEK1): 40%
- %Inh (MEK2): 32%
- %Inh (MEK3): 0%
- %Inh (MEK4): 0%
- %Inh (MEK5): 4%
- %Inh (MEK6): 0%
- %Inh (MELK): 0%
- %Inh (MERTK): 0%
- %Inh (MET): 0%
- %Inh (MINK): 0%

SMILES: CCCCCc1nc2c(N)ncnc2n1CCCCC [SKF-97255]
- %Inh (MAP4K3): 2%
- %Inh (MAP4K4): 0%
- %Inh (MAP4K5): 0%
- %Inh (MAPKAPK2): 0%
- %Inh (MAPKAPK5): 0%
- %Inh (MARK1): 24%
- %Inh (MARK2): 0%
- %Inh (MARK3): 20%
- %Inh (MARK4): 31%
- %Inh (MAST1): 25%
- %Inh (MEK1): 15%
- %Inh (MEK2): 28%
- %Inh (MEK3): 34%
- %Inh (MEK4): 18%
- %Inh (MEK5): 32%
- %Inh (MEK6): 15%
- %Inh (MELK): 0%
- %Inh (MERTK): 17%
- %Inh (MET): 0%
- %Inh (MINK): 0%

SMILES: O=C(Nc1n[nH]c2cc(-c3cccc(F)c3)ccc12)C1CC1 [SB-735464]
- %Inh (MAP4K3): 0%
- %Inh (MAP4K4): 42%
- %Inh (MAP4K5): 6%
- %Inh (MAPKAPK2): 0%
- %Inh (MAPKAPK5): 21%
- %Inh (MARK1): 9%
- %Inh (MARK2): 25%
- %Inh (MARK3): 0%
- %Inh (MARK4): 5%
- %Inh (MAST1): 34%
- %Inh (MEK1): 8%
- %Inh (MEK2): 10%
- %Inh (MEK3): 8%
- %Inh (MEK4): 4%
- %Inh (MEK5): 31%
- %Inh (MEK6): 0%
- %Inh (MELK): 0%
- %Inh (MERTK): 23%
- %Inh (MET): 0%
- %Inh (MINK): 61%

SMILES: O=C(c1ccc(-c2cc(-c3c[nH]nc3-c3ccccn3)ccn2)cc1)N1CCOCC1 [GW812171]
- %Inh (MAP4K3): 0%
- %Inh (MAP4K4): 0%
- %Inh (MAP4K5): 0%
- %Inh (MAPKAPK2): 0%
- %Inh (MAPKAPK5): 0%
- %Inh (MARK1): 5%
- %Inh (MARK2): 21%
- %Inh (MARK3): 17%
- %Inh (MARK4): 11%
- %Inh (MAST1): 18%
- %Inh (MEK1): 31%
- %Inh (MEK2): 46%
- %Inh (MEK3): 38%
- %Inh (MEK4): 14%
- %Inh (MEK5): 42%
- %Inh (MEK6): 14%
- %Inh (MELK): 0%
- %Inh (MERTK): 12%
- %Inh (MET): 0%
- %Inh (MINK): 40%

SMILES: Nc1nccc(-c2c(-c3ccc(F)cc3)ncn2C2CCN(CC(F)(F)F)CC2)n1 [SB-236560]
- %Inh (MAP4K3): 0%
- %Inh (MAP4K4): 0%
- %Inh (MAP4K5): 0%
- %Inh (MAPKAPK2): 0%
- %Inh (MAPKAPK5): 0%
- %Inh (MARK1): 0%
- %Inh (MARK2): 0%
- %Inh (MARK3): 0%
- %Inh (MARK4): 4%
- %Inh (MAST1): 40%
- %Inh (MEK1): 0%
- %Inh (MEK2): 0%
- %Inh (MEK3): 30%
- %Inh (MEK4): 0%
- %Inh (MEK5): 10%
- %Inh (MEK6): 0%
- %Inh (MELK): 0%
- %Inh (MERTK): 9%
- %Inh (MET): 0%
- %Inh (MINK): 43%
